# Out of some 52,000 compounds screened, about 1,700 (3.3%) were called active. This is one part of a sample in which actives are shown more often than they occur. Cut-off read from the data, not from the text of the source: active = survival mostly below about 52% (no sharp cut-off); inactive = mostly above about 56%.
# System: Wild type
# Experiment: S. aureus survival, RN4220 and DeltatarO strains – OD600, teichoic acid synthesis inhibitors, primary screen (AID 463173)
# Details: S. aureus RN4220 wild type/DeltatarO growth, OD600, 18 h, active compounds read low, screened at 18.75 µg/mL (by protocol)
row,Structure (SMILES),survival
1,COc1cccc(-c2nc(CS(=O)(=O)CC(=O)NCCc3ccc(Cl)cc3)c(C)o2)c1,78% (inactive)
2,Cc1cc(NC(=O)COCc2cc(-c3ccc(F)cc3)on2)ccc1Br,82% (inactive)
3,O=C(Nc1cccc(C(=O)N2CCN(c3ccccc3F)CC2)c1)c1nsc2ccccc12,67% (inactive)
4,Cc1ccc(C)c(C(=O)CSc2nc(-c3ccccc3)nc3c2CCCC3)c1,6% (active)
5,CCCc1nn2c(=O)cc(COC(=O)c3ccc(NC(=O)COc4ccc(F)cc4)cc3)nc2s1,10% (active)
6,CCOC(=O)c1cnc2c(ccc3ccccc32)c1Nc1ccc(OC)cc1OC,6% (active)
7,Cc1cccc(CS(=O)(=O)CC2Nc3ccc(C(=O)NCc4ccccc4)cc3NC2=O)c1 (stereo not given),71% (inactive)
8,COc1ccc(C2C(C(N)=O)=C(C)Nc3nc(SCc4ccccc4Cl)nn32)cc1OC (stereo not given),143% (inactive)
9,Cc1cccc(CN2C(=O)CC(c3ccc(Cl)cc3)c3c(C)nn(-c4nc(C)cc(C)n4)c32)c1 (stereo not given),76% (inactive)
10,CC(C)N(Cc1ccccc1)C(=O)Cn1ncc2c3ccccc3n(Cc3ccccc3)c2c1=O,96% (inactive)
11,CCOc1ccc(Nc2cc(C(=O)NCc3ccccc3Cl)c3ccccc3n2)cc1,92% (inactive)
12,COCCCNC(=O)c1ccc2c(c1)N(Cc1ccccc1)C(=O)c1ccccc1S2,75% (inactive)
13,CCOC(=O)C(C)NC(=O)c1c(C)oc2ncn(CC(C)C)c(=O)c12 (stereo not given),72% (inactive)
14,Cc1ccc(CNC(=O)CSc2nc3n[nH]c(C)c3c(=N)n2-c2cccc(C)c2)cc1,133% (inactive)
15,COc1ccc(-c2nc(Cn3c(SCc4cccc(Cl)c4)nc4ccncc43)c(C)o2)cc1,132% (inactive)
16,O=C(NCCc1ccc(Cl)cc1)c1ccc(CS(=O)Cc2ccccc2Cl)o1 (stereo not given),62% (inactive)
17,COc1cccc(NC(=O)N(Cc2nc3ccccc3c(=O)[nH]2)C2CCCCC2)c1,122% (inactive)
18,CCN(CC)S(=O)(=O)c1ccc(NC(=O)[C@H](CSCc2ccccc2)N2Cc3ccccc3C2=O)cc1,130% (inactive)
19,CC(NC(=O)c1ccccc1)c1n[nH]c(=S)n1C (stereo not given),109% (inactive)
20,Cc1ccc(OCCn2c(C3CC(=O)N(Cc4ccc(F)cc4)C3)nc3ccccc32)c(C)c1 (stereo not given),-15% (active)

row,Structure (SMILES),survival
1,O=C(Nc1c[nH]c2cc(Cl)ccc2c1=O)N1CCCCC1,85% (inactive)
2,CCc1ccccc1NC(=O)Nc1ccc2snnc2c1,82% (inactive)
3,Cc1ccc(C2Nc3ccccc3-n3c(-c4ccccc4)c4c(=O)n(C)c(=O)n(C)c4c32)o1 (stereo not given),74% (inactive)
4,CCOC(=O)C1CCCN(C(=O)c2ccc(-n3ccc4ccccc43)s2)C1 (stereo not given),-3% (active)
5,Cc1ccccc1Cc1c(C)nc2c(-c3ccccc3)c(C)[nH]n2c1=O,-13% (active)
6,COc1ccc(NC(=O)C2CCN(C(=O)c3sc4nc[nH]c(=O)c4c3C)CC2)cc1Cl,85% (inactive)
7,Cc1nc2nc(NCc3cccc(Br)c3)[nH]n2c(=O)c1Cc1ccccc1,68% (inactive)
8,CCCC(=O)NCC(c1ccc2c(c1)OCO2)N1CCN(c2ccccc2)CC1 (stereo not given),92% (inactive)
9,Cc1ccccc1N1CC(c2nc3ccccc3n2CCC2CCCCC2)CC1=O (stereo not given),12% (active)
10,Cc1nnc(N(Cc2ccco2)C(=O)c2cccc(C#N)c2)s1,108% (inactive)
11,Cc1oc(-c2ccc(C(=O)NCCCOC(C)C)cc2)nc1CS(=O)(=O)c1ccccc1,-6% (active)
12,COc1ccccc1-c1cc(C(=O)Nc2sc3c(c2C#N)CCCC3)no1,140% (inactive)
13,CCc1cccc(C)c1NC(=O)CCS(=O)(=O)c1cc(Br)cc2c1N(C(=O)C1CC1)CC2,85% (inactive)
14,CCc1ccc(CNC(=O)c2ccc3c(c2)nc2n3CCOC2)cc1,111% (inactive)
15,Cc1ccc(OCC(=O)Nc2cccc(-c3nc4ccccc4s3)c2)cc1,55% (inactive)
16,CCc1ccc(NCc2cccn2-c2nnc(N3CCCCCC3)s2)cc1,-1% (active)
17,Cc1ccc(Cl)cc1N1CCN(C(=O)C2CCN(Cc3nc(-c4ccc(Cl)cc4)oc3C)CC2)CC1,-4% (active)
18,CCC(C)S(=O)(=O)c1oc(-c2ccc(F)cc2)nc1S(=O)(=O)c1ccc(F)cc1 (stereo not given),49% (inactive)
19,CCOC(=O)c1c(NC(=O)CCCOc2ccccc2C)sc2c1CCC(C)C2 (stereo not given),6% (active)
20,CCOC(=O)c1c(-c2ccccc2)oc2ccc(NS(=O)(=O)c3ccc(C)cc3C)cc12,51% (inactive)

row,Structure (SMILES),survival
1,Cc1ccccc1Cn1c(CN2CCC(C(=O)NCc3ccc(Cl)cc3)CC2)cc2ccccc21,60% (inactive)
2,Cc1ccc2sc(N(Cc3cccnc3)C(=O)CCS(=O)(=O)c3ccccc3)nc2c1C,1% (active)
3,COc1cccc(NC(=O)Cn2nc(N3CCN(c4ccccc4)CC3)ccc2=O)c1,85% (inactive)
4,CCS(=O)(=O)N1CCN(Cc2ccccc2)CC1,119% (inactive)
5,CCc1cccc(CC)c1NC(=O)C(CC)n1nc(C)n2c(cc3cc(C)ccc32)c1=O (stereo not given),73% (inactive)
6,O=C(CN1CCCN(Cc2ccccc2Cl)S1(=O)=O)NCc1ccccc1,78% (inactive)
7,COCCNC(=O)CSc1nc(-c2ccccc2)[nH]c1-c1ccc(OC)cc1,74% (inactive)
8,Clc1ccc(-c2nnn3c2nc(NC2CCCCC2)c2ccccc23)cc1,57% (inactive)
9,Cc1cccn2c(=O)c(C(=O)N3CCN(c4ccccc4)CC3)cnc12,22% (inactive)
10,O=C1C2=C(Nc3ncnn3C2c2ccccc2)c2ccccc21 (stereo not given),114% (inactive)
11,Cc1ccc(-c2nnc(Nc3ccc(F)cc3)c3ccccc23)cc1S(=O)(=O)NC(C)C,81% (inactive)
12,Cc1cc(C)c(/C=C/c2onc(C)c2S(=O)(=O)N2CCC(C(=O)NCc3ccccc3Cl)CC2)c(C)c1,72% (inactive)
13,CCCCCS(=O)(=O)c1oc(-c2cccs2)nc1S(=O)(=O)c1ccc(C)cc1,11% (active)
14,Cc1cccc(N2CCN(CCNC(=O)Nc3ccc(Cl)cc3)CC2)c1C,87% (inactive)
15,CCOc1cccc(C(=O)Nc2ccc(-c3nc4cc(C)cc(C)c4o3)cc2)c1,82% (inactive)
16,CC(C)C(NS(=O)(=O)c1cccc2cccnc12)C(=O)Nc1ccc(OC(F)(F)F)cc1 (stereo not given),100% (inactive)
17,NNC(=O)CCC(=O)Nc1ccccc1,112% (inactive)
18,CC1CCN(C(=O)c2cc3n(n2)C(C(F)(F)F)CC(c2ccccc2)N3)C(C)C1 (stereo not given),123% (inactive)
19,CCOC(=O)c1ccc(NC(=O)c2noc3c2CCCC3)cc1,-2% (active)
20,CCCCn1c(SCC(=O)c2ccccc2)nc2sc3c(c2c1=O)CCCC3,62% (inactive)

# — PubChem BioAssay AID463173 (ICCB-Longwood Screening Facility, Harvard Medical School, 2010)
